# Laboratory results taken from PubChem BioAssay AID431 (Sanford-Burnham Center for Chemical Genomics, 2006).
# Hit rate of the full screen: of about 63,000 compounds, about 1,100 (1.7%) were called active. Only a selection was taken, and actives are over-represented in it overall. Entries with a potency or affinity are not part of this list. Unmarked numbers belong to inactive results.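 The calls were made as follows: active = compounds whose percent cytotoxicity in the single-dose primary screen, scaled between solvent and toxic-drug controls, exceeds 50; inactive = the rest.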
# Test: viability loss of HPDE-C7K cells – cell-based, fluorescence, HTS, primary screen (AID 431);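 also: 0% = DMSO solvent wells and 100% = doxorubicin-treated wells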
# Conditions: HPDE-C7K KRASV12 cells, Alamar Blue viability, 48 h; at 10 µM; stronger effect = higher value
row,SMILES,cytotoxicity
1,CC(=O)N1C(=O)C2(Nc3ccccc3N2)c2ccccc21,2.8%
2,CCOC(=O)c1c(NC(=O)c2ccco2)sc2c1CCCCC2,11.4%
3,CCOc1ccc(-c2[nH]ncc2-c2ccc(OC)c(OC)c2)c(O)c1,51.8% (active)
4,c1ccc(-n2nnnc2Oc2cccc3cccnc23)cc1,-4.5%
5,COc1ccccc1C(=O)Oc1cc(N)n(S(=O)(=O)c2ccc(C)cc2)n1,-5.5%
6,Cc1nn2c(-c3ccc(Cl)cc3Cl)nnc2s1,-0.2%
7,COc1nc(Nc2nc3ccccc3c(=O)[nH]2)nc2ccc(C)cc12,91.7% (active)
8,Cc1ccc(S(=O)(=O)n2nc(OC(=O)c3c(-c4ccccc4Cl)noc3C)cc2N)cc1,73% (active)
9,COc1ccc(N2C(=O)C3CCCN3C2c2ccccc2OC)cc1 (stereo not given),-10%
10,CCOc1ccccc1N(CC(=O)NC1CCCC1)C(=O)CCCC(=O)Nc1ccccn1,-29.3%
11,c1ccc(C(CN2CCOCC2)c2ccccc2)cc1,-15.2%
12,CCCn1nnc(NC(=O)c2cc3ccccc3o2)n1,-13.2%
13,Cc1nc2ccc(N)cc2s1,-7.6%
14,CCOc1ccc(N2CC(=O)SC2=S)cc1,-11.8%
15,CCN(CC)S(=O)(=O)c1ccc(-c2nnc(SCC(=O)Nc3nc(C)cs3)o2)cc1,20.5%
16,CCOC(=O)CSC1=C(C#N)C(=O)NC2(CCCCC2)S1,13.8%
17,COc1ccc(NC(=O)CC2C(=O)N(c3ccc(OC)cc3)C(=O)N2CCN2CCN(C)CC2)cc1 (stereo not given),-7.8%
18,O=C(O)c1ccc2cccc(Cl)c2c1O,24.3%
19,Cc1csc(NC(=O)c2nc3nc(C)cc(C)n3n2)n1,-16.1%
20,CCOc1ccc(N2CCCCn3c2nc2c3c(=O)[nH]c(=O)n2C)cc1,-9%
21,CCOC(=O)c1c(CN2CCN(C)CC2)n(C)c2cc(Br)c(OC)cc12,-8.5%
22,Cc1cccn2c(=O)c3cc(C(=O)NCCN4CCOCC4)c(=N)n(CCc4ccccc4)c3nc12,10.9%
23,CN1CCN(c2ncnc3c2sc2nc(N4CCCC4)c4c(c23)CC(C)(C)OC4)CC1,-9.3%
24,CC(C)COc1ccc(C2NC(=O)NC2=O)cc1 (stereo not given),3.8%
25,Cc1cccc2cc(CN(CC3CCCO3)C(=O)c3ccncc3)c(=O)[nH]c12 (stereo not given),7.7%

row,SMILES,cytotoxicity
1,O=C1OCC2=C1C(c1ccc3c(c1)OCO3)Sc1ccccc1N2 (stereo not given),-14.4%
2,COc1cccc(N2CCN(Cc3nc4ccccc4c(=O)[nH]3)CC2)c1,4.2%
3,COc1ccc(C(=O)c2ccc(OC)c(N)c2)cc1N,66.7% (active)
4,O=C(CCN1C(=O)C2C3C=CC(C3)C2C1=O)NCc1cccnc1 (stereo not given),-6.8%
5,COc1ccc(N2CCN(Cc3nc(N)nc(Nc4ccc(C)c(Cl)c4)n3)CC2)cc1,19.1%
6,CCCCCOC(=O)c1ccc(NC(=O)c2ccco2)cc1,80.3% (active)
7,CCCCOc1ccc(-c2ncc(Cl)cn2)cc1,-15%
8,Cc1nnc(C)n1/N=C/c1cc(Br)ccc1O,-18.8%
9,CCc1cc(C(=O)Cc2nc3ccccc3[nH]2)c(O)cc1O,20%
10,COc1cc(C2NC(=O)c3ccccc3O2)cc(OC)c1OC (stereo not given),-13.8%
11,CCCC(=O)N1CCN(c2ccc(C(=O)c3ccc(OC)c(Br)c3)cc2F)CC1,62.5% (active)
12,CCOC(=O)N1CCN(C(=O)CCc2nc3sc4c(c3c(=O)[nH]2)CCCC4)CC1,4.1%
13,COc1ccc(C(=O)c2ccc(N(C)C)cc2)c(OC)c1,56.3% (active)
14,CC(C)(C)C(=O)Cn1c(NCCCO)nc2ccccc21,-18.5%
15,COc1cc(OC)cc(-c2cc(NC(C)=O)n[nH]2)c1,-2%
16,O=C(Nc1ccc(N2CCOCC2)c(Cl)c1)c1cccc(F)c1,31.3%
17,CC(C)(C)c1ccc(C(=O)CCCSC2=C(C#N)C(c3ccco3)C3=C(CCCC3=O)N2)cc1 (stereo not given),18.5%
18,O=C(CN1CCN(C(=O)c2cccs2)CC1)NC1CCCCC1,-4.4%
19,COc1ccc(CCN2C(=O)c3[nH]nc(-c4ccccc4O)c3C2c2ccccc2)cc1OC (stereo not given),24%
20,Cc1cc(-n2c(=O)c(C#N)cc3c(=O)n4ccccc4nc32)no1,-4.7%
21,C/C=C/Cn1c(N(C)Cc2ccccc2)nc2c1c(=O)[nH]c(=O)n2C,5.8%
22,O=C(Oc1ccc2c(c1)OCO2)c1cccs1,-6%
23,CCN1C(=O)c2cccc3c(NC(=O)c4ccc(S(=O)(=O)N(C)C)cc4)ccc1c23,0%
24,Cc1c(C(=O)OC2CCCCC2)[nH]c2c1C(=O)CC(C)(C)C2,3.6%
25,OC1C[N+]2(CCCCC2)C1,-0.4%

row,SMILES,cytotoxicity
1,NS(=O)(=O)c1ccc(NC(=O)CSC2CCCCC2)cc1,-3.7%
2,c1cncc(Nc2nc(-c3cccnc3)cs2)c1,15%
3,Cc1ccc(C(=O)CSC2=C(C#N)C(c3ccco3)C3=C(CCCC3=O)N2)cc1 (stereo not given),77.3% (active)
4,Oc1c(CN2CCc3ccccc3C2)cc(Cl)c2cccnc12,-1.6%
5,CCOc1ccc(OCC)c(NC(=O)CN(c2ccc(C)cc2)S(=O)(=O)c2c(C)noc2C)c1,-6.3%
6,Clc1ccccc1-c1nnc2sc(-c3ccncc3)nn12,3.4%
7,N#CC1=C2SCC(O)(c3ccccc3)N2C(=O)CC1c1ccccc1 (stereo not given),65.7% (active)
8,Cc1ccc(Cl)cc1N1CCN(Cc2nc3c(c(=O)[nH]c(=O)n3C)n2Cc2ccccc2F)CC1,117% (active)
9,CCNC(=O)C1CC(=O)N(Cc2ccc3c(c2)OCO3)C(=Nc2ccc(OCC)cc2)S1 (stereo not given),10%
10,O=C1CSC(=S)N1c1cccnc1,-10.8%
11,CCCc1cc(C(=O)Cc2ccc(C(=O)OCC)o2)c(O)cc1O,24.5%
12,O=C(Nc1nccs1)c1cc2sccc2n1Cc1ccc(F)cc1,-3.4%
13,COC(=O)c1ccc(-n2nnnc2SCC(=O)N2CCCCC2)cc1,-30.4%
14,C=CCNc1oc(Cc2cccc3ccccc23)nc1C#N,-8.6%
15,CCc1nnc(NC(=O)c2ccc(NS(=O)(=O)c3ccccc3)cc2)s1,-18.3%
16,COc1ccccc1C(=O)Nc1ccc(S(=O)(=O)Nc2cc(C)on2)cc1,3.1%
17,O=C(c1cc2cc(Br)ccc2oc1=O)N1CCN(c2ccccn2)CC1,-8.8%
18,COc1ccc(C(=O)CSc2nnc(-c3ccccc3)o2)cc1,-6.4%
19,COc1ccc(CCn2c(N)c(C(=O)NCc3ccco3)c3nc4ccccc4nc32)cc1OC,57.5% (active)
20,OC(CCN1CCCC1)(c1ccccc1)C1CCCCC1 (stereo not given),28.9%
21,CCOC(=O)COc1ccc2nsnc2c1Cl,2.6%
22,Fc1cccc2sc(Nc3nnc(-c4ccccc4)o3)nc12,44.8%
23,Cc1ccc2cccc(OCC(=O)NCc3ccco3)c2n1,-8.8%
24,CCNC(=O)CP(=O)(c1ccccc1)c1ccccc1,1.9%
25,COc1ccccc1CNc1ncnc2nc[nH]c12,4.5%

row,SMILES,cytotoxicity
1,COc1cccc(-c2nc(NCCN3CCOCC3)c3ccccc3n2)c1O,53.1% (active)
2,Cc1nc2sc(C(c3ccccc3)N3CCN(CCO)CC3)c(O)n2n1 (stereo not given),-1.5%
3,N#CC1=C2SCN(c3ccc(F)cc3)CN2C(=O)CC1c1cccc(F)c1 (stereo not given),1.2%
4,COc1ccc(C(N)=O)cc1NC(=O)CC(O)(C(F)(F)F)C(F)(F)F,-2%
5,O=C(c1cccc(C(=O)N2CCN(c3ncccn3)CC2)c1)N1CCN(c2ncccn2)CC1,-2.4%
6,COCCOC(=O)c1[nH]c2c(c1C)C(=O)CC(c1ccccc1)C2 (stereo not given),71.5% (active)
7,Cc1cc(C(=O)CSc2nnc(NCc3ccccc3)s2)c(C)n1C,65.2% (active)
8,CC(=O)Oc1c(Cl)c(N2CCOCC2)c(OC(C)=O)c2ccccc12,-27.5%
9,FC(F)(F)c1cccc(-c2ccc(-c3csnn3)o2)c1,-13.4%
10,COc1cc(C(=O)O)ccc1OC(C)=O,-2.6%
11,C=CCn1c(C)cc(C(=O)CSc2nnc(Cc3ccccc3)o2)c1C,-7.3%
12,Cc1cc(C)nc(SC2=CS(=O)(=O)c3ccccc32)n1,2.9%
13,CC(C)OCCCNC(=O)CN1CCN(Cc2ccccc2Cl)C1=O,-6.4%
14,CCc1ccc2c(COn3nnc4ccc(S(=O)(=O)N(C)C)cc43)cc(=O)oc2c1,62% (active)
15,O=C1c2oc3ccccc3c(=O)c2C(c2ccc(Br)cc2)N1c1ncccn1 (stereo not given),5.4%
16,CCCc1nnc(NC(=O)c2c(O)c3cccc4c3n(c2=O)CCC4)s1,7.3%
17,O=C(NCCCN1CCN(CCCNC(=O)c2ccc3c(c2)OCO3)CC1)c1ccc2c(c1)OCO2,-34.5%
18,COc1ccc(C2=[N+]([O-])C(C)(C)N(O)C2(C)C)cc1,-22%
19,Cn1cc(/C=N/n2cnc3scc(-c4ccccc4)c3c2=O)c2ccccc21,48.5%
20,CCCCn1c(=N)n(CC(O)COc2cccc(C)c2)c2ccccc21 (stereo not given),50.9% (active)
21,Cc1cccc(N2CCN(c3cc(C)nc4nnnn34)CC2C)c1 (stereo not given),-38.8%
22,CCc1cc(C)cc(OCCNC(=O)c2ncn[nH]2)c1,30%
23,COc1cc(C2C3=C(Nc4ncnn42)c2ccccc2CC3)cc(OC)c1OC (stereo not given),62.6% (active)
24,CCOc1cc(C(=O)N(C)c2ccccc2)cc(OCC)c1OCC,4.9%
25,CCN(Cc1cc2ccccc2[nH]c1=O)C(=O)C1CCCCC1,-7.8%
